Here are results for 7 compounds from PubChem BioAssay (Tox21).

Inconclusive results are not listed. The source made the active and inactive calls. Unless noted, calls come from the whole dose curve.

Test [1] is described as follows: Nuclear factor erythroid 2-related factor 2/antioxidant responsive element (Nrf2/ARE) small molecule agonists: qHTS cell viability counter screen in human keratinocytes (AID 1919968; active = well fitted curve in the direction sought with a large enough effect in the repeat runs; an effect the other way counts as inactive or inconclusive; note: nearly all actives have a fitted effect of over 55% in size). An outline of the steps: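 KeratinoSens HaCaT cells, 1,500/well, preincubated 5 h, then exposed to compounds in DMSO for 23 h at 37 C/5% CO2. Viability read as CellTiter-Fluor fluorescence after 1 h, in the same wells as the ARE-luciferase read.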

The nature of test [2]: Nuclear factor erythroid 2-related factor 2/antioxidant responsive element (Nrf2/ARE) small molecule agonists: luciferase reporter gene qHTS assay in human keratinocytes (AID 1919969; note: nearly all actives have a fitted effect of over 35% in size; note: potency is the fitted concentration of half-maximal effect). (A reporter such as luciferase makes a cellular process visible.)
The target in test [3] is Gonadotropin-releasing hormone receptor (Homo sapiens) (UniProt P30968). As to the kind of experiment: Human gonadotropin-releasing hormone receptor (GnRHR) small molecule agonists, calcium flux assay in GnRHR-HEK293 cells (AID 1920063). Note: nearly all actives have a fitted effect of over 35% in size. An outline of the steps: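 HEK293 cells stably expressing human GnRHR were dye-loaded for 1 h at 37 C. Compound was added in agonist mode and fluorescence (Ex/Em 480/540) recorded kinetically for 3 min. Fifteen concentrations, triplicates.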
Gonadotropin-releasing hormone receptor (Homo sapiens), sequence (P30968 whole entry, looked up): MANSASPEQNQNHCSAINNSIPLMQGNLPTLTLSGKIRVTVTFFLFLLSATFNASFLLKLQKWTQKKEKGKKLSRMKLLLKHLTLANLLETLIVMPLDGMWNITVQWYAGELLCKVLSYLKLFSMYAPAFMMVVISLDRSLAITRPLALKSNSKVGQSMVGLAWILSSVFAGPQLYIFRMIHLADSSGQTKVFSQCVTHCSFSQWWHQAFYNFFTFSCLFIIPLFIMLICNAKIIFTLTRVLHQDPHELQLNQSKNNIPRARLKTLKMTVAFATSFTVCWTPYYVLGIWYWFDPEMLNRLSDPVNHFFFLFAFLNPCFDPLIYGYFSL

Test [4] concerns the target KiSS-1 receptor (Homo sapiens) (UniProt Q969F8). As to the kind of experiment: Human kisspeptin (KISS1R) small molecule agonists, calcium flux assay in KISS1R-HEK293 cells (AID 1920064; active = well fitted curve in the direction sought with a large enough effect in the repeat runs; an effect the other way counts as inactive or inconclusive). An outline of the steps:
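HEK293 cells stably expressing human KISS1R were loaded with calcium dye for 1 h at 37 C, then given compound; fluorescence (Ex/Em 480/540) was read kinetically for 3 min. Fifteen concentrations, triplicate.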
Background: A change in cytosolic calcium serves as a functional read-out for many receptors and channels.

Test [5] can be described thus: G protein-coupled receptor (GPCR) small molecule agonists, calcium flux assay: HEK293 wild type cell line counter screen (AID 1920065). An outline of the steps:
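Wild-type HEK293 cells plated 18 h, loaded with calcium dye 1 h at 37 C, then compounds added in agonist mode (ATP as positive control). Kinetic fluorescence Ex/Em 480/540 recorded 3 min at 1 sec intervals; 15 concentrations, triplicate.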

Test [6] in a line: p53 small molecule agonists, cell-based qHTS assay with rat liver microsomes (AID 1963578). Note: potency is the fitted concentration of half-maximal effect. An outline of the steps: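 Compound in DMSO added to p53RE-bla cells 5 h post-plating; rat microsomes/NADPH 0.5 mg/mL final; 16 h, 37 C; LiveBLAzer 2 h RT.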
Background: In qHTS, concentration-response curves come from the screen itself.

Test [7] is described as follows: p53 small molecule agonists, cell-based qHTS assay with human liver microsomes: qHTS cell viability counter screen (AID 1963579). Note: nearly all actives have a fitted effect of over 45% in size. An outline of the steps: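 HLM-supplemented (0.5 mg/mL final) and NADPH-supplemented (0.5 mg/mL final) p53RE-bla cultures, 4,000 cells per well, were dosed with compounds in DMSO for 16 h at 37 C; luminescent ATP detection (CellTiter-Glo, 30 min, room temperature) quantified surviving cells.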

Test [8] is described as follows: p53 small molecule agonists, cell-based qHTS assay: qHTS cell viability counter screen (AID 1963581). Note: nearly all actives have a fitted effect of over 45% in size. An outline of the steps: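 p53RE-bla HCT-116 cells, compounds added 5 h after plating and incubated 16 h at 37 C. Cytotoxicity measured in the same wells as intracellular ATP by CellTiter-Glo luminescence after 30 min at room temperature.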
The nature of test [9]: p53 small molecule agonists, cell-based qHTS assay (AID 1963582; active = well fitted activation curve with a large enough effect in the signal ratio in the repeat runs, not every such curve was filed as active; the % refers to the signal ratio). An outline of the steps: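 p53RE-bla reporter cells, compounds added in DMSO after 5 h plating, incubated 16 h at 37 C. Beta-lactamase read via 2 h room-temperature LiveBLAzer B/G FRET substrate, fluorescence intensity.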
For test [10], the target named is 5-hydroxytryptamine receptor 2A (Homo sapiens) (UniProt P28223). As to the kind of experiment: 5-hydroxytryptamine receptor 2A (HTR2A) small molecule antagonists, cell-based qHTS assay (AID 1963586). Note: nearly all actives have a fitted effect of over 45% in size. An outline of the steps: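 Antagonist-mode intracellular calcium assay: DOI (4 nM) added after 5 min compound pre-incubation at room temperature to dye-loaded HTR2A-CHO cells. Fluorescence followed for 3 min, sampled every second.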
5-hydroxytryptamine receptor 2A (Homo sapiens), sequence (P28223 whole entry, looked up): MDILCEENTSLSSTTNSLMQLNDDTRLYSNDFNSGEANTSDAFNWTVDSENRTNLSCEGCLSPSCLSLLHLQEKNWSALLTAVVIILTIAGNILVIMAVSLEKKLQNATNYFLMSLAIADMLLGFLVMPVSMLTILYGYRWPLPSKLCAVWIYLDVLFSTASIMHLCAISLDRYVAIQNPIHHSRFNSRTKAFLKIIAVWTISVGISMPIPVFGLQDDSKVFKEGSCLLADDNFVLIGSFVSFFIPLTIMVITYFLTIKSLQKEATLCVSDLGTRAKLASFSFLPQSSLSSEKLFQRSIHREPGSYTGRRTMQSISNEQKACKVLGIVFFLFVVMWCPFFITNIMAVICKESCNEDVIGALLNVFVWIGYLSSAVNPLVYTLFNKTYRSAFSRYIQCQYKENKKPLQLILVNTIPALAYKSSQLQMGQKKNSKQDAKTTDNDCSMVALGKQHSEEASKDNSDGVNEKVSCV

For test [11] the target is unchanged. Put plainly: 5-hydroxytryptamine receptor 2A (HTR2A) small molecule agonists, cell-based qHTS assay (AID 1963587). Note: nearly all actives have a fitted effect of over 30% in size. An outline of the steps:
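HTR2A-CHO cells, plated 18 h at 37 C/5% CO2, dye-loaded 1 h at 37 C; compounds in DMSO added by pin tool (agonist mode). Intracellular calcium flux read as kinetic fluorescence on FDSS over 2 min at 1 s intervals.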

Test [12] addresses Muscarinic acetylcholine receptor M1 (Homo sapiens) (UniProt P11229). Put plainly: Cholinergic receptor muscarinic 1 (CHRM1) small molecule antagonists, cell-based qHTS assay (AID 1963588). Note: nearly all actives have a fitted effect of over 40% in size. An outline of the steps:
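CHRM1-CHO calcium-flux assay, antagonist mode. Cells were seeded 18 h, dye-loaded 1 h at 37 C and given compound for 5 min at RT, then acetylcholine was added at 50nM. FDSS fluorescence was read 3 min; 15 concentrations, three runs.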

The target is the same in test [13]. Put plainly: Cholinergic receptor muscarinic 1 (CHRM1) small molecule agonists, cell-based qHTS assay (AID 1963589). Note: nearly all actives have a fitted effect of over 35% in size. An outline of the steps:
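CHO cells stably expressing human CHRM1 were loaded with calcium dye for 1 h at 37 C, then compound was added in agonist mode. Intracellular calcium fluorescence was followed kinetically at 1 s intervals. Fifteen concentrations were tested in three independent runs.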

A short description of test [14]: cAMP Responsive Elements (CRE) small molecule agonists, cell-based qHTS assay (AID 1963590). An outline of the steps:
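CRE-bla HEK 293T cells, 2,000/well in DMEM with 10% dialyzed FBS and 25 mM HEPES, pre-incubated 18 h at 37 C, then exposed to compound 3 h at 37 C. Beta-lactamase reporter read with LiveBLAzer B/G FRET substrate after 2 h at room temperature.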

The nature of test [15]: cAMP Responsive Elements (CRE) small molecule antagonists, cell-based qHTS assay (AID 1963591; active = well fitted inhibition curve with a large enough effect in the signal ratio in the repeat runs, not every such curve was filed as active; the % refers to the signal ratio). An outline of the steps:
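CRE-bla HEK293T cells plated 18 h, then given compound plus NKH477 at 0.25 uM final for 3 h at 37C. Beta-lactamase reporter read with LiveBLAzer B/G FRET substrate after 2 h at room temperature.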

The target of test [16] is Beta-2 adrenergic receptor (Homo sapiens) (UniProt P07550). Put plainly: Adrenergic beta2 receptor (ADRB2) small molecule antagonists, cell-based qHTS assay (AID 1963592). Note: series mostly up to about 92 µM; nearly all actives have a fitted effect of over 50% in size. An outline of the steps:
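Cells (CHO, stable ADRB2 overexpression) incubated 18-20hr at 37C; compounds added from DMSO; agonist mix (1nM isoproterenol, 100uM IBMX, 25uM Ro-20-1724) added; 0.5hr RT; d2-cAMP and anti-cAMP-cryptate added; 1hr RT; 665/615 nm read.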

The target in test [17] is D(2) dopamine receptor (Homo sapiens) (UniProt P14416). Put plainly: Dopamine D2 receptor (DRD2) small molecule agonists, cell-based qHTS assay (AID 1963594). Note: nearly all actives have a fitted effect of over 35% in size. An outline of the steps: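 HEK293 cells stably expressing DRD2 were cultured 24 h at 37 C, then given Ro20-1724 (0.1 mM final) and compounds for 10 min at room temperature. NKH477 (200nM) was then added for 30 min. cAMP was read by HTRF.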
D(2) dopamine receptor (Homo sapiens), sequence (P14416 whole entry, looked up): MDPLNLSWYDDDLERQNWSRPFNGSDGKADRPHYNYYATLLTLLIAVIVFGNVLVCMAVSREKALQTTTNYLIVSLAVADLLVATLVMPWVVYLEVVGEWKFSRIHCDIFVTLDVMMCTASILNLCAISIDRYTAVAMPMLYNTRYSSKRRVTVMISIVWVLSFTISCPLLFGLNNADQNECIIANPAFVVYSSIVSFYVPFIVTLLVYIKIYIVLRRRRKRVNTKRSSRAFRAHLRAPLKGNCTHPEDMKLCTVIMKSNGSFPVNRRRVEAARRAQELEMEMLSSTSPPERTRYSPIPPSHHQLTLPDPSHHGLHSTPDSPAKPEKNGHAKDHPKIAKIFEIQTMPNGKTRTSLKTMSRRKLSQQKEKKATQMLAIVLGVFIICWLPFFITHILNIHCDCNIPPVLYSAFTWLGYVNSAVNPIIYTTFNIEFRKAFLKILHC

Test [18] shares this target. Put plainly: Dopamine D2 receptor (DRD2) small molecule antagonists, cell-based qHTS assay (AID 1963595; active = well fitted inhibition curve with a large enough effect in the signal ratio in the repeat runs, with a control signal flat; the % refers to the signal ratio). An outline of the steps: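 HEK293 cells stably expressing DRD2 were preincubated with 0.1 mM Ro20-1724, then with compound for 10 min at room temperature. Cells were stimulated with 200 nM NKH477 plus 12 nM quinpirole for 30 min, and cAMP was read by HTRF.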
A short description of test [19]: p53 small molecule agonists, cell-based qHTS assay with rat liver microsomes: qHTS cell viability counter screen (AID 1963580). Note: nearly all actives have a fitted effect of over 45% in size. An outline of the steps:
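In HCT-116 cells carrying a p53 response element-bla reporter, compounds were metabolically activated in situ by rat liver microsomes with NADPH over 16 h. Cell ATP content then served as the cytotoxicity measure.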

Muscarinic acetylcholine receptor M1 (Homo sapiens), sequence (P11229 whole entry, looked up): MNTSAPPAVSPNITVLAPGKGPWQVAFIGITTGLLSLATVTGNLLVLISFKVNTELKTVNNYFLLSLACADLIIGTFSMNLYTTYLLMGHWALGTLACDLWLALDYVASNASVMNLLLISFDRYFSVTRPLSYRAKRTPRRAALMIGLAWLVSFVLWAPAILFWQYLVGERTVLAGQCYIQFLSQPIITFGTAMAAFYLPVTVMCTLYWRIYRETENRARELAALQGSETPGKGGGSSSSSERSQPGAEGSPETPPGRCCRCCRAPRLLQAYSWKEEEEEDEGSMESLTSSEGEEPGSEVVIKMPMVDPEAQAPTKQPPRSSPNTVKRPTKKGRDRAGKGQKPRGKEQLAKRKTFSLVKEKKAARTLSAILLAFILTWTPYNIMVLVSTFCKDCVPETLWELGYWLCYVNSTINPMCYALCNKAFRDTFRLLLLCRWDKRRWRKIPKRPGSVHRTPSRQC
Beta-2 adrenergic receptor (Homo sapiens), sequence (P07550 whole entry, looked up): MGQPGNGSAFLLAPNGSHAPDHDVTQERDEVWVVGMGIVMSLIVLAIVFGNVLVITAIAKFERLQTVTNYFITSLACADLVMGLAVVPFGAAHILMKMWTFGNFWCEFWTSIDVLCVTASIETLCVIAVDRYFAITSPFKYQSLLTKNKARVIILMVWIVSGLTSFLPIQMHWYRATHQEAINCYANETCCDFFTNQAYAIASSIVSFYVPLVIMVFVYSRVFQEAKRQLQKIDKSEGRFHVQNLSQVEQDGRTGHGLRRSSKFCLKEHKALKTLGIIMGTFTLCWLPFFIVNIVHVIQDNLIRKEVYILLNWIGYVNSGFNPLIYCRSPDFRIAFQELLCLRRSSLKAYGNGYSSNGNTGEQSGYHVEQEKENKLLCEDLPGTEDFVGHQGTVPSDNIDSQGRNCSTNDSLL
KiSS-1 receptor (Homo sapiens), sequence (Q969F8 whole entry, looked up): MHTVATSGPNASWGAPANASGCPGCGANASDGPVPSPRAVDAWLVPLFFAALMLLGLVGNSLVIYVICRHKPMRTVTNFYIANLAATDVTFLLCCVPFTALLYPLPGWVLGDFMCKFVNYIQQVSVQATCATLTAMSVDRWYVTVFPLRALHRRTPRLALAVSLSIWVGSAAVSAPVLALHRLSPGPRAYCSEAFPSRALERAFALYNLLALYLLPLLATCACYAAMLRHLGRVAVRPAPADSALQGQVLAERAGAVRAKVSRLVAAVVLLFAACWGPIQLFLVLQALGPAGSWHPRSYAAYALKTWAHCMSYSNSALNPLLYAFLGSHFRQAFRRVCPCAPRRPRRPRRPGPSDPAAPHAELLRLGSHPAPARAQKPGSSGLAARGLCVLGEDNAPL

`CN1COCN(Cc2cnc(Cl)s2)/C1=N\[N+](=O)[O-]`: the Potency result in test [1], in [2], in test [3], in test [4], in test [5] and in [6] was “inactive” in each case. In addition, the Potency entry in [7], in [8], in [9], in test [10], in [11] and in [12] was “inactive” each time. In addition, the Potency result in [13], in [14], in test [15], in test [16], in test [17] and in test [18] was “inactive” throughout.

As for `c1ccc2cc3c(cc2c1)-c1cccc2cccc-3c12`, the Potency result in [1], in test [2], in test [3], in [4], in test [5] and in test [7] was “inactive” each time. Besides, the Potency entry in test [19], in [11], in test [12], in test [13], in test [16] and in test [17] was “inactive” each time. In test [18], the Potency result was “inactive”. For the same compound, in test [6], the Potency was 18 µM (active).

With `COC1CC(=C(c2cccs2)c2cccs2)C[N+](C)(C)C1` (configuration not stated), the Potency result in [1], in [2], in [3], in test [4], in test [5] and in [6] was “inactive” throughout. Moreover, the Potency result in test [7], in test [8], in [9], in test [10], in [11] and in [13] was “inactive” throughout. Moreover, the Potency result in test [14], in test [15] and in [16] was “inactive” throughout.

For the compound `COc1cc(OC)nc(NC(=O)NS(=O)(=O)c2ncccc2OCC(F)(F)F)n1`, the Potency result in [1], in test [2], in test [3], in [4], in test [5] and in test [6] was “inactive” in each case. Further, the Potency entry in test [7], in test [19], in test [8], in test [9], in test [11] and in test [12] was “inactive” each time. In addition, the Potency result in [13], in [14], in test [15], in test [16], in test [17] and in test [18] was “inactive” throughout.

In the case of `CC(C)(OO)c1ccccc1`, the Potency result in [1], in test [2], in [3], in [4], in test [5] and in test [6] was “inactive” each time. Moreover, the Potency result in test [19], in [8], in test [9], in [10], in test [11] and in test [12] was “inactive” each time. In addition, the Potency result in [13], in [15], in test [16] and in test [18] was “inactive” in each case.

As to `ClCCCCBr`, the Potency result in test [1], in test [2], in test [3], in [4], in [5] and in test [7] was “inactive” each time. Further, the Potency result in [19], in [8], in test [10], in test [11], in test [12] and in test [13] was “inactive” in each case. The Potency result in test [14], in test [16] and in test [17] was “inactive” each time.

In the case of `CN(C)C1CSSSC1`, the Potency result in test [1], in [3], in [4], in test [5], in [7] and in test [19] was “inactive” in each case. Moreover, the Potency result in test [8], in test [10], in [11], in test [12], in [13] and in test [14] was “inactive” each time. Besides, the Potency entry in test [16], in test [17] and in test [18] was “inactive” in each case. The Potency in [2] was 61.1 µM (active).
